# Compound activity from PubChem BioAssay.
# VACV mCherry inh – qHTS for Stage-Specific Inhibitors of Vaccinia Orthopoxvirus: mCherry Reporter Primary qHTS. Potency, µM (titrated, usually from 36.5 µM), for the others: top-dose activity change, negative = inhibition, usual class: inhibitors. Vaccinia virus mCherry reporter infection, fluorescence. 0.63% of 310,000 active; calls by dose curve; tested in A549 cells; also: potency is read from the fitted curve at half-maximal effect; nearly all actives have a fitted effect of over 35% in size
# FMDV antiviral – High Throughput Screening for Foot and Mouth Disease Virus Antivirals. Potency, µM (highest dose often 57.9 µM), without a hit: top-dose activity change, negative = inhibition, usual class: inhibitors. FMDV antiviral cell-based qHTS. 1.2% of 410,000 active. AID 1159524, 2015; calls by dose curve; tested in HEK293T cells; also: read-out not given here; potency is read from the fitted curve at half-maximal effect; nearly all actives have a fitted effect of over 45% in size
# HCV inh – qHTS Assay for Inhibitors of Hepatitis C Virus (HCV); 3.4% of 340,000 active; Huh7.5.1 HCVcc-Cre infection, luciferase reporter, 44 h; AID 651820, 2012; Potency, µM (doses to about 41.8 µM), inactives show at the highest dose activity change, negative = inhibition, hits mostly inhibitors; active = well fitted inhibition curve with a large enough effect; inconclusive = small, poorly fitted or top-dose-only effect, or another doubt; inactive = no such curve, though single readings can be large or run the other way; also: potency is read from the fitted curve at half-maximal effect
#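 Compounds are dispensed onto cells plated 4 h earlier at 1,000 per well, with HCVcc-Cre virus (about 0.5 moi) added next. Following 44 h of culture, luminescent signal is measured for 15 sec after 15 min with substrate at room temperature.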
# Vaccinia Venus – qHTS for Stage-Specific Inhibitors of Vaccinia Orthopoxvirus: Venus Reporter Primary qHTS | 0.46% of 330,000 active | Vaccinia virus Venus reporter expression, fluorescence | Potency, µM (top dose mostly 36.5 µM), without a hit: at the top dose activity change, negative = inhibition, actives largely listed as inhibitors; calls by dose curve; tested in A549 cells; also: potency is read from the fitted curve at half-maximal effect; nearly all actives have a fitted effect of over 30% in size
# HCMV antiviral – qHTS Assay for inhibitors of the human cytomegalovirus (HCMV); HFF cells, HCMV-luciferase reporter, 72 h; active compounds read low; activity change, negative = inhibition, % at 57.5 µM; AID 1259415, 2018; 4.5% of 410,000 active; in the data active = activity change below about -60%; inconclusive = no clear call, values can overlap the other calls; inactive = above about -39%
#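 Inhibition of viral replication was scored as loss of reporter luminescence in HFFs infected with HCMV-luciferase (MOI 1 PFU/cell) for 72 h; compounds tested at 2 doses, normalized to buffer and Salinomycin controls.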
# * = called active by the depositor; i = inactive; ? = inconclusive; . = not tested or not shown; ! = not confirmed by another sample. Shown are actives, neighbours in structure and some others; about 7.3% of the full set was active somewhere. % is scaled to controls: 0 for no effect and ±100 for the full control effect.
SMILES,VACV mCherry inh,FMDV antiviral,HCV inh,Vaccinia Venus,HCMV antiviral
O=C(Nc1ccc(Oc2ccccc2)cc1)C1CC1,-6.1%,12.8%,?,3.1%,?
O=C(CN1Cc2ccccc2OC(c2ccsc2)C1)N1CCN(Cc2ccc3c(c2)OCO3)CC1 (configuration not stated),-12.5%,1.1%,.,-6.6%,.
COc1cc2c(c(OC)c1OC)-c1ccc(OC)c(=O)cc1C(NC(=O)c1ccccc1)CC2 (configuration not stated),?,1.1%,12.8%,?,-74.5*
c1ccc2c(c1)[nH]c1c3ccccc3sc21,-14.4%,0.0%,11.2µM*,-21.5%,-1.1
COc1ccccc1NC(=O)c1cc2c(-c3ccccc3)nn(-c3ccccc3)c2s1,-11.6%,-21.9%,.,-5.6%,-61.3*
COc1ccc(C2=NS(=O)(=O)N(C)C(C(=O)Nc3ccc(C(C)=O)cc3)=C2)cc1OC,-21.4%,?,11.2µM*,-20.1%,?
COc1ccc(CCNC(=O)c2ccc3c(c2)N(Cc2ccc(F)cc2)C(=O)CS3)cc1OC,-12.3%,?,.,-11.8%,-65.6*
O=C(Cc1ccccc1)OC(COCc1ccccc1)CN1CCOCC1 (configuration not stated),.,-14.9%,8.1%,-10.3%,-88.2*
COc1cccc(CNC(=O)c2cnc(N3CCCC3)nc2C)c1,-6.4%,-4.0%,.,-6.8%,-5.7
CC(C)[C@H](NC(=O)N1c2ccccc2NC(=O)[C@@H]1C(C)C)C(=O)N[C@@H](C(=O)O)c1ccccc1,-1.4%,-10.7%,0.355µM*,-5.5%,-5.5
CN1CCN(C(c2ccc(Cl)cc2Cl)c2sc3nc(-c4ccco4)nn3c2O)CC1 (configuration not stated),-18.6%,-13.5%,.,-9.4%,2.6
COCCn1c(N2CCN(c3ccccc3)CC2)nc2c1c(=O)n(C)c(=O)n2C,-15.4%,?,?,-2.4%,-21.8
CCOc1ccc(NC(=O)C2CCN(S(=O)(=O)c3cccs3)CC2)cc1,-1.9%,?,?,?,-4.0
Cc1ccc(C)n1-c1ccc(-c2ccnc(N)n2)cc1,-25.7%,?,-8.8%,-12.8%,-66.4*
Cc1ccc(-n2nc3c(=O)n(CC(=O)NCCc4ccccc4C)nc(C)c3c2C)cc1,?,?,5.01µM*,?,-73.4*
CC(CNC(=O)c1cnn(-c2ccc(F)cc2)c1-n1cccc1)c1ccccc1 (configuration not stated),-17.2%,?,.,-20.9%,-28.1
Cc1ccc(-c2cn(-c3ccc(SC(F)F)cc3)c3[n+]2CCC3)cc1,-11.4%,?,?,-17.7%,-97.7*
CCC(/C=C1\Sc2ccc(OC)cc2N1CC)=C\c1sc2ccc(OC)cc2[n+]1CCCS(=O)(=O)[O-],.,17.8µM*,?,.,-20.9
Brc1ccc2nc(-c3ccc(CN4CCC5(CC4)CNc4ccccc45)cc3)c(-c3ccccc3)nc2c1,.,.,.,.,-12.4
Cc1ccccc1C(=O)Nc1cccc(-c2nnc(SCC(=O)NCc3ccco3)n2C)c1,-16.1%,.,.,-14.8%,.
O=C(Nc1nnc(C2CC2)o1)c1ccc(S(=O)(=O)N2CCCc3ccccc32)cc1,?,0.0%,-12.2%,-28.2%,-15.6
COc1ccc(-c2ccc(SCC(=O)NC3CCCCC3)nn2)cc1OC,-10.3%,1.5%,-24.5%,-11.3%,74.3
O=C(CC1NCCc2ccccc21)Nc1ccccc1 (configuration not stated),2.9%,57.6%,-0.5%,1.5%,18.7
Cc1nc2ccc(NC(=O)c3ccc(C)c(S(=O)(=O)N4CCOCC4)c3)cc2s1,.,?,10µM*,.,-71.8*
COc1cc(OC)c(OC)cc1/C=c1\[nH]c(=O)/c(=C/c2cc(OC)c(OC)cc2OC)[nH]c1=O,-11.2%,.,.,-17.6%,.
SMILES,VACV mCherry inh,FMDV antiviral,HCV inh,Vaccinia Venus,HCMV antiviral
COc1cc(/C=C(\C#N)c2nc3ccccc3[nH]2)cc(Cl)c1OCc1ccccc1Cl,-25.3%,?,.,-23.9%,-80.0*
Cc1sc2nc(CN3CCOCC3)nc(Cl)c2c1C,-6.1%,-0.4%,-2.9%,-26.4%,-17.1
COc1ccc(Cl)cc1NC(=O)CCCS(=O)(=O)c1nc(-c2ccc(OC)c(OC)c2)cc(C(F)(F)F)n1,-12.0%,?,.,-13.4%,-99.3*
CCN(CC)CCN(Cc1cc2cc(C)ccc2[nH]c1=O)C(=O)Nc1ccccc1OC,.,-18.4%,14.9%,-13.4%,-18.3
Cc1ccc(Cn2c(C3CCCN3c3nc(-c4cc(Cl)c(N)c(Cl)c4)cs3)nc3cc(C(=O)NCCCO)ccc32)cc1 (configuration not stated),?,0.0%,1.41µM*,?,-1.7
CSc1ccccc1NC(=O)CN(C)CC(=O)c1[nH]c(C)c(C(C)=O)c1C,-17.4%,35.5µM*,?,-2.3%,28.6
Cc1ccccc1C(=O)NC(C)c1nnc2n1CCN(Cc1ccnc3ccccc13)CC2 (configuration not stated),-13.9%,4.9%,.,-2.0%,.
CCCOc1ccc(C(=O)Nc2ccc(Cl)c(-c3nc4ncccc4o3)c2)cc1,6.7%,0.0%,.,-3.8%,?
N#Cc1c(-n2ncnc2-c2ccccc2Cl)sc2c1CCCCC2,-2.1%,-27.1%,.,9.0%,-0.2
COc1ccccc1NC(=O)c1ccccc1NS(=O)(=O)c1cccs1,-4.7%,-17.9%,9.6%,-11.7%,4.9
COC(=O)[C@@H]1CCCN1C(=O)c1c(OC)cc(=O)n2c1CCN(Cc1ccc3cccnc3c1)CC2,-0.8%,1.6%,.,-10.6%,.
COc1ccc(OCC(O)CN(C)C(=O)/C=C/c2cccc([N+](=O)[O-])c2)cc1 (configuration not stated),-20.2%,-23.5%,-7.2%,6.4%,-78.0*
COc1ccccc1-c1ccc(=O)n(CC(=O)NC2CCc3ccccc32)n1 (configuration not stated),-14.0%,-9.3%,-7.8%,-11.9%,-87.4*
COc1ccccc1N1CCN(Cc2ccc(Br)s2)CC1,.,?,-12.5%,.,-81.0*
CCN(CC)C(=O)c1sc(NC(=O)C(Sc2ccccc2)c2ccccc2)c(C(=O)OC(C)C)c1C (configuration not stated),.,0.0%,10µM*,?,-2.9
COc1cccc(OCC(=O)NCCS(=O)(=O)N2CCN(c3ccccc3F)CC2)c1,i,5.2%,.,-20.3%,-16.8
COc1ccc(-c2cnc(C)o2)cc1S(=O)(=O)Nc1ccc(F)cc1F,-12.6%,97.0%,.,-5.9%,17.6
Cc1ccccc1NC(=O)CSc1nc2nccnc2c(=O)n1CCc1c[nH]c2ccccc12,-13.4%,-8.9%,.,-6.0%,?
Cc1cc2cc(CCNC(=O)c3cccs3)c(=O)[nH]c2cc1C,-22.2%,5.1%,-20.2%,-22.7%,-99.4*
